Experimental data as given in ChEMBL document CHEMBL1201862, “PubChem BioAssay data set” (2004).
Among all 400,000 compounds or so, about 2,100 (0.53%) were called active. Inconclusive results (about 14%) are left out. No rule for the calls is given here. This excerpt belongs to a sample that is enriched for actives.

What follows are compounds tested against Ataxin-2 (Homo sapiens) (UniProt Q99700) (assay: qHTS for Inhibitors of ATXN expression.).
Type: functional

Sequence of Ataxin-2 (Homo sapiens) (Q99700 whole entry): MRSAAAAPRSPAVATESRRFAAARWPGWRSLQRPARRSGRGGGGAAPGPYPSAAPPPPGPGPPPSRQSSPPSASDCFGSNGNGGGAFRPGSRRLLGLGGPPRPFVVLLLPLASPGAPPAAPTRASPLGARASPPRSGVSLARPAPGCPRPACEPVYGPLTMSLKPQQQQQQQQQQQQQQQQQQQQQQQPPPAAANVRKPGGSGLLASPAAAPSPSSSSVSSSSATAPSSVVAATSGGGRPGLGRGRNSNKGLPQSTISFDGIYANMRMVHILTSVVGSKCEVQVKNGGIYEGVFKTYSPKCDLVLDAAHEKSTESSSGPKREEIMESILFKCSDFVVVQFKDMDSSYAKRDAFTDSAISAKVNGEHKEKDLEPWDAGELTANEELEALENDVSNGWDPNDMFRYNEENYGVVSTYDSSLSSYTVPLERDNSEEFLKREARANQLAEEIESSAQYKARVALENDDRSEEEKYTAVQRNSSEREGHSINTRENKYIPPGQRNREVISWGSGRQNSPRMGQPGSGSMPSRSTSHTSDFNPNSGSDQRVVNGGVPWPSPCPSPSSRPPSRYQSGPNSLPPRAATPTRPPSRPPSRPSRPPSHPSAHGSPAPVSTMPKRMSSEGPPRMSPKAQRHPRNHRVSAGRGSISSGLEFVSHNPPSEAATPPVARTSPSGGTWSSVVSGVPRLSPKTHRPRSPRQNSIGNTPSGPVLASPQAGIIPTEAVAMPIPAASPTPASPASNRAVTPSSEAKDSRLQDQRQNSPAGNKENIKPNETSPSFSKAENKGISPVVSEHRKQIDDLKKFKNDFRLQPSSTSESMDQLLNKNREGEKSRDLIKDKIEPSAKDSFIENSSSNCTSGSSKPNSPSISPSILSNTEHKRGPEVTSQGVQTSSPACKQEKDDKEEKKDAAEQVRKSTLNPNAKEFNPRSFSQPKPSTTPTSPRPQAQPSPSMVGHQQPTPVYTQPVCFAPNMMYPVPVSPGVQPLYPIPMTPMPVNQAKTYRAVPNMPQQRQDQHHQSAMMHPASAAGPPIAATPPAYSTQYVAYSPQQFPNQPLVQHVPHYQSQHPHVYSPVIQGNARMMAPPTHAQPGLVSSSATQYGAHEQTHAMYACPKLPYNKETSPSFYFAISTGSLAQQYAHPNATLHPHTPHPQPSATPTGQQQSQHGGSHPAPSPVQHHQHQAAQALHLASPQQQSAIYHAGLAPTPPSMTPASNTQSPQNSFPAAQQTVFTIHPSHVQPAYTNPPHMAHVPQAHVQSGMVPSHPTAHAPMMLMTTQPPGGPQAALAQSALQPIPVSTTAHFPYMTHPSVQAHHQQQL

Compound	Potency
CC(=O)c1cccc(S(=O)(=O)N2CCC(C(=O)Nc3cccc(C(=O)NC4CC4)c3)CC2)c1	inactive
CCOc1cccc2cc(-c3csc(NC(=O)CCC(=O)NCCN4CCCCC4C)n3)c(=O)oc12 (configuration not stated)	inactive
CCSc1ccccc1C(=O)Nc1nc(O)c2ccccc2n1	inactive
CN(C)CCCNC(=O)C[C@H]1C[C@H](C(=O)N2CCOCC2)[C@@]2(CCC3CCCC3)c3[nH]c4cc(-c5ccco5)ccc4c3CCN2C1=O	35.5 µM (active)
CCn1nc(NC(=O)C(C)C)c2cc3cccc(C)c3nc21	inactive
Cc1coc2c1C(=O)C(=O)c1c-2ccc2c(C)cccc12	10 µM (active)
CC1=CC(C)(C)Nc2ccc(OC(=O)C(C)N3C(=O)c4ccccc4C3=O)cc21 (configuration not stated)	39.8 µM (active)
COc1cc(/C=N/NC(=O)Nc2cccc3nsnc23)cc(OC)c1OC	inactive
COc1cc2cc(CNc3ccccc3)c(=O)n(CC(=O)Nc3ccccc3)c2cc1OC	inactive
Cc1ccc2sc(N(CCCN(C)C)C(=O)c3ccc(S(=O)(=O)N(C)Cc4ccccc4)cc3)nc2c1C	31.6 µM (active)
COc1cccc(C2NC(=O)CCC2[N+](=O)[O-])c1 (configuration not stated)	inactive
COc1cc(C(=O)Nc2ccc(Br)cc2C(=O)c2cc(OC)c(OC)c(OC)c2)cc(OC)c1OC	inactive
C=CCNCCCCOc1cccc(Br)c1	inactive
Cc1c(CCC(=O)NC2CC2)c(=O)oc2c(C)c(O)ccc12	inactive
Cc1c(C(=O)c2no[n+]([O-])c2C(=O)c2cnn(C)c2C)cnn1C	39.8 µM (active)
CCOC(=O)c1cc2c(=O)n3ccccc3nc2n(C(C)C)/c1=N/C(=O)c1ccco1	inactive
O=C(c1nc2n(n1)C(c1ccc(Cl)cc1)C=C(c1ccccc1)N2)N1CCOCC1 (configuration not stated)	inactive
N=C(Cc1ccc(Cl)cc1)NOC(=O)c1cccc2ccccc12	39.8 µM (active)
Cc1ccc(C(=O)O)cc1-c1ccc(/C=C2\SC(=O)N(CC(=O)Nc3ccc4c(c3)OCO4)C2=O)o1	inactive
CN(C)c1ccc(/C=C/c2nc(O)c3ccccc3n2)cc1	inactive
Cn1c(=S)n(C)c2ccccc21	inactive
O=c1[nH]c(=O)c2nc3c4ccccc4c4ccccc4c3nc2[nH]1	inactive
CC(C)Cc1nc2sc3c(SCC(N)=O)ncnc3c2c2c1CCC2	inactive
SC1=NCN(Cc2ccco2)CN1	inactive
CSc1ccc(/C=C/c2ccc3cccc(O)c3n2)cc1	inactive
Cn1nnc(NC(=S)NC(=O)c2ccc3ccccc3c2)n1	inactive

Compound	Potency
COc1cc2c(cc1OC)CN(C(=O)CSc1ccc(F)cc1)CC2	inactive
Cc1ccc(OCCCN2CCC(C(O)(c3ccccc3)c3ccccc3)CC2)cc1	35.5 µM (active)
O=C(c1cn(-c2ccccc2)nc1-c1cccnc1)N1CCN(S(=O)(=O)c2ccccc2F)CC1	inactive
O=C(O)COc1ccccc1/C=N/Nc1ccc(S(=O)(=O)Nc2ccc(Cl)cc2)cc1[N+](=O)[O-]	inactive
CCCC(=O)Nc1ccc(C(=O)COC(=O)C2CC2C)cc1 (configuration not stated)	inactive
COC(=O)c1c(NC(=S)NC(=O)c2ccco2)sc2c1CCCC2	inactive
CCC(C)NC(=O)c1cc2c(=O)n3cccc(C)c3nc2s1 (configuration not stated)	inactive
CCN(CC)CCN1C(=O)/C(=C\c2ccc(Cl)c([N+](=O)[O-])c2)S/C1=N\c1ccc(OC)cc1	28.2 µM (active)
Cc1ccc(-c2ccc(/C=N\NC(=O)c3cc4c(ccc5ccccc54)o3)o2)cc1[N+](=O)[O-]	37.7 µM (active)
Oc1ccc2ccccc2c1N=Nc1ccccn1	14.1 µM (active)
Cc1ccc(N2C(=O)C3C(C(=O)c4ccccc4)=NN(c4ccccc4)C3C2=O)cc1 (configuration not stated)	inactive
CC(C)CC(NS(=O)(=O)OCC(Cl)(Cl)Cl)c1ccccc1 (configuration not stated)	35.5 µM (active)
Cc1nn(CSc2c(F)c(F)c(F)c(F)c2F)c(C)c1[N+](=O)[O-]	inactive
CC1(C)C=Cc2c(c3c(c4c(=O)c(-c5ccc(O)cc5)coc24)OC(C)(C)CC3)O1	35.5 µM (active)
NC(Cc1ccc(C(F)(F)F)cc1)c1csc(NC(=O)Nc2ccccc2Oc2ccccc2)n1 (configuration not stated)	39.8 µM (active)
Cc1ccc2nc3c(cc(C(=O)NCC4CCCO4)c(=N)n3C(C)C)c(=O)n2c1 (configuration not stated)	inactive
COCc1c(C(=O)N2CCC(N3CCCCC3)CC2)cnn1-c1ncc(C)c(-c2cccs2)n1	inactive
CC(=O)Nc1ccc(C2=NN(c3ccccc3)C(c3ccccc3)C2)cc1 (configuration not stated)	inactive
COc1ccc(Cl)cc1NC(=O)CNC(c1ccccc1)c1ccccc1	inactive
COc1ccccc1N1CCN(c2nc(CNC(=O)c3ccc4c(c3)OCO4)nc3ccccc23)CC1	28.2 µM (active)
ClCc1nnc(-c2cc3c(s2)CCCC3)o1	39.8 µM (active)
COc1ccc(-c2ccc(/C=N/NC(=O)c3cccnc3)o2)c([N+](=O)[O-])c1	inactive
CCOC(=O)CNC(=O)Cn1cnc2c(cnn2-c2ccc(C)cc2)c1=O	inactive
CNC(=O)c1sc(N2N=C3/C(=C/c4ccccc4)CCCC3C2c2ccccc2)nc1C (configuration not stated)	inactive
O=C(NCc1ccccn1)c1cc2ccccn2n1	inactive
COc1ccc(C2=CC(c3ccc(C)cc3)n3nnnc3N2)cc1 (configuration not stated)	inactive

Compound	Potency
O=[N+]([O-])c1cncc([N+](=O)[O-])c1Nc1cccc(O)c1	22.4 µM (active)
Oc1cc(NC2CCCCC2)nc(O)n1	inactive
Cc1cccc(CS(=O)(=O)c2ncc(Cl)c(C(=O)NCc3ccccc3)n2)c1	31.6 µM (active)
Cc1ccc(C(=O)NCCC(C)C)cc1NC(=O)c1nsc2ccccc12	25.1 µM (active)
O=C(OCn1ncc(Cl)c(Cl)c1=O)c1ccccc1Cl	15.8 µM (active)
Cc1onc(-c2c(Cl)cccc2Cl)c1NC(=O)NNc1ccccn1	inactive
COc1ccc(-c2csc(NC(=O)CSc3n[nH]c(N)n3)n2)cc1	inactive
COc1ccc(N2C(c3ccsc3)=Cc3cc4c(cc3C2c2c[nH]c3ccccc23)OCO4)cc1 (configuration not stated)	28.2 µM (active)
COc1ccc(C2C=C(c3ccccc3)Nc3ncnn32)cc1 (configuration not stated)	inactive
COc1cc(/C=C/C(=O)N2C(=O)c3cccc(N)c3C2=O)cc(OC)c1OC	inactive
O=C(COc1ccc([N+](=O)[O-])cc1)N(C1CCCCC1)C1CCS(=O)(=O)C1 (configuration not stated)	inactive
COc1cccc(/C=C2/CCC(CN(C)C)C2=O)c1 (configuration not stated)	9.47 µM (active)
COc1ccc(-n2cccc2/C=C/[N+](=O)[O-])cc1	31.6 µM (active)
CC[N+]1(C)CCC(O)(/C=C/c2ccccc2)C(C(=O)/C=C/c2ccccc2)C1 (configuration not stated)	10.6 µM (active)
CCCCCC(=O)NC(=S)Nc1ccc(Cl)cn1	inactive
COc1ccccc1C=CC(=O)C=Cc1ccccc1OC	16.8 µM (active)
CCc1cc(=O)oc2cc3occ(-c4ccc(OC)c(F)c4)c3cc12	22.4 µM (active)
O=C1c2ccccc2S(=O)(=O)c2cc(N3CCC4(CC3)OCCO4)ccc21	inactive
CCOC(=O)C1CCN(S(=O)(=O)c2ccc3c4c(cccc24)C(=O)N3)CC1	inactive
CCCCN(CCCC)S(=O)(=O)c1ccc(C(=O)Nc2sc3c(c2C(N)=O)CCN(CC)C3)cc1	inactive
N#CC1=C(N)Oc2ccc3ccccc3c2C1c1cccnc1 (configuration not stated)	12.6 µM (active)
CCCCCCSc1cc(-c2nc3cc(C)ccn3c2NCCCC)ccc1OC	35.5 µM (active)
CCC1S/C(=N/N=C/c2ccco2)N(Cc2ccccc2)C1=O (configuration not stated)	inactive
COc1cc2c3nnc(-c4ccc(F)cc4)c-3cn(Cc3cccc(F)c3)c2cc1OC	inactive
Nc1cccc2c1C(=O)N(Cc1nnc(-c3ccccc3Br)o1)C2=O	inactive
COc1ccc(CCNC(=O)C(=O)NCC2OCCN2S(=O)(=O)c2ccc(OC)c(OC)c2)cc1 (configuration not stated)	inactive

Compound	Potency
Cc1ccc2cccc(OCC(=O)Nc3ccc4c(c3)OCO4)c2n1	inactive
Cc1ccc(Sc2ncccc2C(=O)N(C)Cc2cccs2)c(C)c1	inactive
N#Cc1nccc2ccc(OCc3ccc(Br)cc3)cc12	inactive
COc1cccc(C=O)c1OCCCOc1cccc2cccnc12	39.8 µM (active)
N#Cc1c(Cl)nc(-c2ccncc2)nc1-c1ccccc1	inactive
COCCSc1ccccc1C(=O)N1CCc2ccccc21	inactive
Cc1cc(O)c(C(=O)/C=C/c2c(F)c(F)c(F)c(F)c2F)c(=O)o1	inactive
COc1ccc(-n2nc(C(=O)NCC(=O)Nc3ccc(F)cc3)c3ccccc3c2=O)cc1	inactive
CCOC(=O)CNc1c(-c2ccc(Cl)cc2)nc2cnccn12	inactive
COc1cc(/C=C/c2nc(O)c3ccccc3n2)cc(Cl)c1O	inactive
CC(C)(C)OC(=O)N1CCC(NC(=O)c2[nH]cnc2C(=O)Nc2cccc(Cl)c2)CC1	35.5 µM (active)
COc1ccc(CCNC(=O)c2c(C)nn(-c3ccc(F)cc3)c2-n2cccc2)c(OC)c1OC	35.5 µM (active)
C=CCSc1nnc(C)c(/C=C/Nc2ccc(Cl)cc2)n1	inactive
COc1cccc(NC(=O)C(=O)NCC2CCCN2S(=O)(=O)c2cccs2)c1 (configuration not stated)	inactive
COc1ccc(C(=O)N/N=C\c2coc3ccccc3c2=O)cc1	inactive
O=C(Cn1cc(C(F)(F)F)ccc1=O)NCc1ccc(F)cc1	inactive
Cc1c2c(n3c(nc4ccccc43)c1C#N)N(CCN(C)C)CC2	inactive
O=Cc1cn(CC(=O)N2CCc3ccccc32)c2ccccc12	inactive
CCN(CCn1cccn1)C(=O)CC1C(=O)NCCN1Cc1ccc(F)cc1 (configuration not stated)	inactive
CCN(CC)c1nc(-c2ccccc2)ncc1S(=O)(=O)c1ccc(C)cc1	inactive
COCCCn1/c(=N/C(=O)c2ccccc2)c(C#N)cc2c(=O)n3cccc(C)c3nc21	inactive
COc1cccc2c3c(c(C)nc12)CCN3c1ccccc1	inactive
COc1ccc(-c2csc(NC(=O)c3c(C)noc3C)n2)cc1OC	inactive
CCCn1c(CNC(=O)c2cccs2)nc2ccccc21	inactive
